Inconclusive results are not listed. Calls of active or inactive are those of the source. The call rests on the fitted dose curve; in most records, active means well fitted cell-killing curve with a large enough effect; inconclusive means small, poorly fitted or top-dose-only effect, or effect the other way; inactive means flat fitted curve, though single readings scatter.
Key:
Test in all cases: Primary qHTS to identify gynecologic anti-cancer compounds using libraries of approved drugs and bioactive compounds (AID 1345084); further: nearly all actives have a fitted effect of over 55% in size
Details in all cases: Gynecologic cancer cell panel viability, ATPlite luminescence, 48 h; series mostly up to 57.5 µM
[1] = tested on: PA-1
How it was run: (§1)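 Cell viability after 48 h drug treatment, ATPlite luminescence readout; five doses.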

[2] = tested on: SKOV3
How it was run: as §1

[3] = tested on: Tov-21-G
How it was run: as §1

[4] = tested on: Tov112D
How it was run: as §1
On the % scale 0 is the no-effect control and ±100 the full control effect.

C=C1CCC2C(C)(C)CC(O)CC2(C)C1CCC(C)CCOC(=O)CCC(=O)O (centres undefined)
inactive: Potency [1] | Potency [2] | Potency [3] | Potency [4]

CC(C)NC(=O)c1ccc(C#Cc2ccncc2)cn1
inactive: Potency [1] | Potency [2] | Potency [3] | Potency [4]

CCCCCOC(=O)Nc1nc(=O)n(C2O[C@H](C)[C@@H](O)[C@H]2O)cc1F (some centres undefined)
inactive: Potency [1] | Potency [2] | Potency [3] | Potency [4]

CC1OC(O[C@H]2CC[C@@]3(C)C(CC[C@]4(C)C3CC=C3C5CC(C)(C)CC[C@]5(C(=O)OC5OC(CO)C(OC6OCC(OC7OCC(O)C(O)C7O)C(O)C6O)C(O)C5O)CC[C@]34C)C2(C)C)C(O)C(O)C1OC1OC(CO)C(O)C(OC2OC(CO)C(O)C(O)C2O)C1O (some centres undefined)
inactive: activity change, negative = cytotoxicity [1] -1.37% [at 6.55 µM] | activity change, negative = cytotoxicity [2] 3.95% [at 6.55 µM] | activity change, negative = cytotoxicity [3] -4.11% [at 6.55 µM] | activity change, negative = cytotoxicity [4] -3.05% [at 6.55 µM]

CC(NC(=O)CC(=O)O)C(=O)Nc1ccccc1C(N)=O (centres undefined)
inactive: Potency [1] | Potency [2] | Potency [3] | Potency [4]

Cc1c(O)cc2c(c1O)COC1(O)CCCOC21 (centres undefined)
inactive: Potency [1] | Potency [2] | Potency [3] | Potency [4]

COc1cccc(C)c1C(=O)O[C@@H]1C[C@H](O[C@H]2[C@H](O)C[C@H](O[C@@H]3CCC[C@H]4[C@H]3C=C[C@@H]3CCCC/C=C/[C@H]5C=C(C(=O)O)[C@@H](C)C[C@@]56OC(=O)C(=C6O)OC(=O)[C@@]34C)O[C@@H]2C)O[C@H](C)[C@H]1O
inactive: activity change, negative = cytotoxicity [1] 9.36% [at 11.6 µM] | activity change, negative = cytotoxicity [2] 18.8% [at 11.6 µM] | activity change, negative = cytotoxicity [3] 11.1% [at 11.6 µM] | activity change, negative = cytotoxicity [4] -1.83% [at 11.6 µM]

C=C1CCC2C(C)(C)CC(=O)CC2(C)C1CCC(C)CCO (centres undefined)
inactive: Potency [1] | Potency [2] | Potency [3] | Potency [4]

CC(=O)OC(C)C(C)(O)C(=O)O[C@@H]1CC[C@]2(C)CC(=O)C(=C(C)C)C[C@H]2[C@]1(C)OC(C)=O (some centres undefined)
inactive: Potency [1] | Potency [2] | Potency [3] | Potency [4]

CC1CC2(O)OC(=O)C3=C2C(CCC3)[C@@]12C[C@@H](c1ccoc1)OC2=O (some centres undefined)
inactive: Potency [1] | Potency [2] | Potency [3] | Potency [4]

C/C=C(\C)C(=O)O[C@H]1C=CC(=O)O[C@H]1/C=C/[C@H](O)[C@@H](C)O
inactive: Potency [1] | Potency [2] | Potency [3] | Potency [4]

N=C(N)c1ccc2nc(-c3cc(CC(=O)NC(CC(=O)O)C(=O)O)cc(-c4cc(S(N)(=O)=O)ccc4O)c3O)[nH]c2c1 (centres undefined)
inactive: Potency [1] | Potency [2] | Potency [3] | Potency [4]

CC(C)=CC[C@H]1O[C@]2(O)C([C@H]3CCC4[C@@]5(C)CC[C@H](O[C@@H]6O[C@H](CO)[C@H](O)[C@H](O[C@@H]7O[C@H](CO)[C@@H](O)[C@H](O)[C@H]7O)[C@H]6O[C@@H]6O[C@@H](C)[C@H](O)[C@@H](O)[C@H]6O)C(C)(C)C5CC[C@@]4(C)[C@]3(C)[C@H]2O)[C@@]1(C)O (some centres undefined)
inactive: activity change, negative = cytotoxicity [1] 0.425% [at 11.6 µM] | activity change, negative = cytotoxicity [2] 28% [at 11.6 µM] | activity change, negative = cytotoxicity [3] -2.04% [at 11.6 µM] | activity change, negative = cytotoxicity [4] 6.89% [at 11.6 µM]

O=C(OC[C@H]1O[C@@H](Oc2ccccc2CO)[C@H](O)[C@@H](O)[C@@H]1O)c1ccccc1
inactive: Potency [1] | Potency [2] | Potency [3] | Potency [4]

O=C(C[C@@H]1C(C(=O)O)=CO[C@@H](O[C@@H]2O[C@H](CO)[C@@H](O)[C@H](O)[C@H]2O)/C1=C\CO)OCCc1ccc(O)cc1
inactive: Potency [1] | Potency [2] | Potency [3] | Potency [4]

COC(=O)C1C(c2ccc(O)cc2)C(C(=O)O)C1c1ccc(O)cc1 (centres undefined)
inactive: Potency [1] | Potency [2] | Potency [3] | Potency [4]

C=C(C)[C@@H]1CC[C@]2(C(=O)O)CC[C@]3(C)C(CCC4[C@]5(C)C(CC[C@]43C)C(C)(C)[C@@H](O)[C@@H]5C(=O)O)C12 (some centres undefined)
inactive: Potency [1] | Potency [2] | Potency [3] | Potency [4]

CC1=C(CCC(C)O[C@@H]2O[C@H](CO)[C@@H](O)[C@H](O)[C@H]2O)C(C)(C)CC(O)C1 (some centres undefined)
inactive: Potency [1] | Potency [2] | Potency [3] | Potency [4]

Oc1ccccc1-c1cc(-c2ccccc2F)[nH]n1
inactive: Potency [1] | Potency [2] | Potency [3] | Potency [4]

O=C(O)/C=C/c1ccc2occc2c1O[C@@H]1O[C@H](CO)[C@@H](O)[C@H](O)[C@H]1O
inactive: Potency [1] | Potency [2] | Potency [3] | Potency [4]

O=C(CCc1ccccc1)c1c(O)c([C@@H]2O[C@H](CO)[C@@H](O)[C@H](O)[C@H]2O)c(O)c([C@@H]2O[C@H](CO)[C@@H](O)[C@H](O)[C@H]2O)c1O
inactive: Potency [1] | Potency [2] | Potency [3] | Potency [4]

Reference: PubChem BioAssay (NCATS)
